# A selection: hits, their analogues and other compounds. The true share with any hit is near 19%.
# Shiga toxin inh: Shiga toxin inhibition. Vero cells, Shiga toxin protein synthesis inhibition reporter. inhibition, % at 38.7 µM. 290,000 tested, 9.2% active. AID 2315; in the data active means inhibition mostly above about 28%, no sharp cut-off; inactive means mostly below about 43%; further: 0% is about no effect
# Pf growth 96h: P. falciparum growth inhibition at 96 hour, primary screen for plastid delayed-death inhibitors; P. falciparum luciferase reporter growth, 96 h; Potency, µM (highest dose often 28.7 µM), inactives show at the top dose activity change, negative = inhibition, most hits filed as inhibitors; 320,000 tested, 6.9% active; further: potency means the concentration at half of the fitted maximal effect; on the % scale 0 is the no-effect control and ±100 the full control effect
#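 Parasite growth measured via integrated firefly luciferase reporter in P. falciparum. Infected erythrocytes at 2% hematocrit, 0.05% parasitemia final were treated 96 hours at 37 C under 5% CO2, and luminescence was read.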
# Cycloheximide cs: counter-screen for Shiga toxin inhibitors: cycloheximide protein synthesis inhibition. cell reporter, cycloheximide protein synthesis inhibition counterscreen. max response, %. 300,000 tested, 12% active. AID 2314; in the data active means max response mostly above about 13%, no sharp cut-off; inactive means mostly below about 14%; further: read at 38.3 µM for the half of the compounds with a filed dose; 0% is about no effect
# AMA1-RON2 inh: AMA1-RON2 (P. falciparum) interaction inhibition | AlphaScreen AMA1-biotinylated RON2 peptide binding | Potency, µM (top dose mostly 58.2 µM), for the others: at the top dose activity change, negative = inhibition, actives largely listed as inhibitors | 360,000 tested, 0.2% active;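 further: potency means the concentration at half of the fitted maximal effect; 0% = vehicle wells and -100% = peptide control; nearly all actives have a fitted effect of over 45% in size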
#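 AMA1 (3D7) with his tag at 25 nM final met compounds first, then biotinylated RON2 peptide at 25 nM; detection used donor plus acceptor beads, 10 µg/mL apiece, read by AlphaScreen after 30 min at room temperature.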
# Pf growth 48h: inhibits P. falciparum growth in the first generation, 48 h | P. falciparum luciferase growth in erythrocytes, 48 h | Potency, µM (highest dose often 28.7 µM), inactives show top-dose activity change, negative = inhibition, most hits filed as inhibitors | 310,000 tested, 5.9% active | AID 504832; further: potency means the concentration at half of the fitted maximal effect; on the % scale 0 is the no-effect control and ±100 the full control effect
#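 Cell-based growth assay: transgenic P. falciparum expressing firefly luciferase, cultured in red cells within RPMI 1640 containing 0.5% w/v Albumax, 24 mM bicarbonate and gentamycin. A drop in luciferase activity indicates inhibition.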
# SARS PLpro yeast: blocks SARS-CoV papain-like protease in a yeast assay. 330,000 tested, 0.19% active. AID 485353. S. cerevisiae expressing SARS-CoV PLpro, growth rescue. Potency, µM (series often up to 32.9 µM), without a hit: top-dose activity, positive = growth rescue, usual class: activators; calls by dose curve; further: potency means the concentration at half of the fitted maximal effect; 0% is about no effect; nearly all actives have a fitted effect of over 55% in size
# * hit, by the source's call; ? = inconclusive; . = not tested or not shown; [ ] = dose if it differs, or a comment. Unless noted, the call rests on the fitted dose curve; in most records, active means well fitted curve in the direction sought with a large enough effect; inconclusive means small, poorly fitted or top-dose-only effect, or another doubt; inactive means no such curve, though single readings can be large; an effect the other way counts as inactive or inconclusive.
SMILES,Shiga toxin inh,Pf growth 96h,Cycloheximide cs,AMA1-RON2 inh,Pf growth 48h,SARS PLpro yeast
O=C(c1cccc(C(F)(F)F)c1)C1CCCN(C(=O)CCc2cnccn2)C1 (stereo not drawn),7,?,2,3%,-19%,0%
COCCN(Cc1cc2cc3c(cc2nc1Cl)OCO3)C(=O)c1ccc(C)cc1,19,23%,9,7%,?,0%
NC(=O)c1nsc(C(=O)N(CC(=O)NC2CCCC2)c2cccc(C(F)(F)F)c2)c1N,14,-7%,5,3%,-24%,14%
COC(=O)c1ccccc1S(=O)(=O)NNC(=O)c1nn(C)c(=O)c2ccccc12,.,.,.,1%,.,-16%
O=C(Nc1nc(-c2ccc(S(=O)(=O)N3CCCC3)cc2)cs1)c1ccco1,22*,27%,5.2*,-13%,?,5%
Cc1cccc(-c2noc(C3CCCCC3)n2)c1,198*,.,55*,-3%,164%,.
CC(=O)c1ccc(C2CC(OCCF)=CC(=O)O2)cc1 (stereo not drawn),.,.,.,-10%,.,.
Cc1cc(C)nc(SCc2nnc(SCC#N)n2-c2cccc(Cl)c2)n1,-12,?,11,2%,7.4µM*,0%
CC(C)N1CCC(=O)NC1=O,.,.,.,9%,.,.
O=C(NCCc1ccccn1)c1cncc(Br)c1,37,70%,20*,-3%,62%,1%
CCOC(=O)N1CCN(C(=O)CSc2cc(C)nc3c(-c4ccccc4OC)c(C)nn23)CC1,-1,11%,-2,23%,4.7µM*,4%
CC(=O)Nc1cccc(NS(=O)(=O)c2c(C)noc2C)c1,.,.,.,-13%,.,-4%
Cc1cc(=O)oc2cc(NC(=O)C(C)N3C(=O)C4CCCCC4C3=O)ccc12 (stereo not drawn),.,-25%,.,3%,-5%,-16%
C#CCOCCOCCOCCNc1nc(N2CCN(C(=O)Cn3cc(CCCCN)nn3)CC2)nc(N2CCN(C(=O)[C@H]([C@@H](C)CC)n3cc(CCCN=C(N)N)nn3)CC2)n1,.,?,.,-8%,0.74µM*,4%
N#C/C(=C(/O)c1ccc(Cl)cc1)c1nc2ccccc2[nH]1,-6,10%,-4,37%,23%,-1%
O=[N+]([O-])c1cc(-c2ccc(C(=S)N3CCOCC3)o2)ccc1Cl,55*,?,31*,?,22%,-9%
CCN(CC)C(=O)[C@H]1CC(CC(=O)NC(C)(C)C)C(=O)N2CCc3c([nH]c4ccccc34)[C@]12C (stereo partly drawn),.,.,.,1%,.,-1%
Clc1cccc(Oc2cnc3ccccc3n2)c1,33,1%,22*,23%,7%,1%
O=C(c1ccco1)N1CCN(Cc2cc(=O)c(OCc3ccccc3F)co2)CC1,.,?,.,9%,?,5%
O=C(c1ccccc1Cc1ccccc1)N1CCN(S(=O)(=O)c2ccc(F)cc2)CC1,.,?,.,18%,?,-3%
Cc1ccc(-n2c(N)c(C(N)=O)sc2=S)c(C)c1,-25,15µM*,-2,-8%,12%,1%
COc1ccc(C(=O)Nn2cnc3scc(-c4cccs4)c3c2=O)c(O)c1,116*,-27%,31*,8%,137%,-5%
Cc1ccc(NC(=O)CS(=O)CC(=O)NC23CC4CC(CC(C4)C2)C3)cc1 (stereo not drawn),-4,6%,-5,-1%,-3%,-2%
COc1cccc(CSc2nc3ccncc3[nH]2)c1,50*,-6%,41*,4%,58%,-1%
c1ccc(-c2cnnc(N3CCOCC3)n2)cc1,68*,-14%,63*,-5%,33%,15%
SMILES,Shiga toxin inh,Pf growth 96h,Cycloheximide cs,AMA1-RON2 inh,Pf growth 48h,SARS PLpro yeast
COc1ccc(N2CCN(c3ncnc4c3nnn4Cc3ccccc3Cl)CC2)cc1,14,5.2µM*,4,-1%,3%,2%
Cc1cc(C)nc(NC(=O)c2c(F)c(F)c(F)c(C(=O)Nc3cc(C)cc(C)n3)c2F)c1,.,.,.,1%,.,.
COc1ccc(C(=O)c2c(C(F)(F)F)oc3c2C(=O)c2ccccc2C3=O)cc1,-13,.,11,?,0.1µM*,-42%
CC(/C=C/c1ccc2c(c1)OCO2)=N\NC(=O)C(O)c1ccccc1 (stereo not drawn),10,?,6,11%,-1%,0%
COc1ccc2nc(C)cc(N3CCOCC3)c2c1,-11,43%,0,-6%,7%,6%
CC(=O)c1ccc(S(=O)(=O)Oc2ccc(-c3ccc(C(=O)O)cc3)cc2)cc1,-5,10%,0,14%,4%,0%
COc1ccc(-n2nc(C(=O)NCC(=O)Nc3cc(OC)c(OC)c(OC)c3)c3ccccc3c2=O)cc1OC,19,?,-3,-8%,?,1%
Cc1ccc(-n2nc3ccc(N)cc3n2)cc1Cl,67*,4.1µM*,32*,0%,89%,-1%
Cc1ccc(CCC(=O)Nc2ccccc2C(=O)O)o1,59*,-30%,26*,-10%,41%,-2%
CCCN(CCC)C(=O)[C@@H](CCC(=O)O)NC(=O)c1ccccc1,.,-12%,.,.,0%,.
Cc1cc(N(C)C)cc(C)c1N=Nc1cc[n+]([O-])cc1,.,.,.,-7%,.,.
Cc1cc2[nH]c3ccccc3c2c(C)n1,37*,2.1µM*,36*,-6%,6.6µM*,2%
CC(C)C[C@@H](CO)N1CCN(Cc2ccc([N+](=O)[O-])cc2)CCC1=O,7,56%,-1,-2%,-1%,2%
CC(CCc1ccc(O)cc1)NC1C2CC3CC(C2)CC1C3 (stereo not drawn),-10,-86%,-1,-17%,13µM*,?
COc1ccc(C(=O)Nc2cccc(C(C)=O)c2)c(OC)c1OC,69*,29%,22*,4%,.,-11%
CC(=O)NS(=O)(=O)c1ccc(NC(=O)/C=C/c2ccc(C)o2)cc1,-1,4.7µM*,-2,15%,5%,0%
CCOc1ccc(N2C(=O)C(c3ccccc3)=C(c3nc4ccccc4s3)C2NC(C)=O)cc1 (stereo not drawn),15,?,2,-15%,.,-23%
Cc1ccccc1/C(N)=N/OC(=O)c1cccs1,61*,64%,27*,4%,10%,-77%
O=C1c2ccccc2C(Nc2ccc(S(=O)(=O)N3CCCCCC3)cc2)N1c1ccccn1 (stereo not drawn),-4,-25%,-8,0%,.,-1%
CCn1cc(C(=O)O)c(=O)c2cc(F)c(N3CCN(C(=S)NC(=O)c4ccc(F)c(F)c4)CC3)cc21,-10,1%,8,94%,6.6µM*,-1%
O=C(NCc1cccnc1)c1cc(C2CCCN(S(=O)(=O)c3cccs3)C2)on1 (stereo not drawn),.,.,.,3%,.,.
Cc1ccc(-c2cc(C(=O)OCC(=O)N(C)c3c(N)n(Cc4ccccc4)c(=O)[nH]c3=O)c3ccccc3n2)o1,.,?,.,0%,?,-2%
O=C(CCn1cnnn1)Nc1ccccc1F,-18,4.7µM*,0,-6%,13%,0%
O=C(NCC1CC1)c1cc(-c2ccccc2)nn1CC1CC(c2cccc([N+](=O)[O-])c2)=NO1 (stereo not drawn),.,.,.,-1%,.,.
O=C(Nc1ccc2c(c1)OCO2)c1ccc(S(=O)(=O)NCC2CCCO2)cc1 (stereo not drawn),-4,.,-3,-5%,-18%,1%
